For 8 compounds, growth results are on record in PubChem BioAssay (NCI).

Some test systems named below: NCI-H23 lung; NCI-H226 lung; NCI-H322M lung; HOP-62 NSCLC; NCI-H460 lung; HOP-92 NSCLC; NCI-H522 lung; A549/ATCC NSCLC; 786-0 renal; COLO 205 colon; DU-145 prostate; K-562 leukemia; MALME-3M melanoma; MDA-MB-231 breast; RXF 393 renal; SF-268 CNS; SF-295 CNS; SF-539 CNS; UACC-257 melanoma; M14 melanoma.
What all share (assay): NCI-60 one-dose screen, 48 h (100 = growth as untreated, 0 = no growth, -100 = all killed)
Holding throughout (conditions): 10 µM unless noted

Compounds without any hit were thinned out: in the full panel of roughly 83,000, 20% have a hit.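 Compound tested at a single concentration for 48 hours in 96-well plates; a percent growth value below 10 was scored as active.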 Values without a mark were called inactive. Activity calls are given as the source filed them.

As to `C=C1C(=O)O[C@H]2[C@H]1CC/C(COC(=O)c1c[nH]c3ccccc13)=C\CC[C@@]1(C)O[C@@H]21`, the growth in the test on NCI-H23 lung was -52.9% (active); in the test with NCI-H226 lung it was -78.3% (active); in the test with NCI-H322M lung it was 16%; in the test with HOP-62 NSCLC it was -43.3% (active); in the test with NCI-H460 lung, 2.46% (active); in the test on HOP-92 NSCLC, -59.7% (active). In addition, the growth in the test with NCI-H522 lung is -66.7% (active); in the test on A549/ATCC NSCLC, -7.16% (active); in the test on 786-0 renal, -92% (active); in the test on COLO 205 colon it was -53.5% (active); in the test on DU-145 prostate it was -68.6% (active); with K-562 leukemia, -16.1% (active). In addition, the growth with MALME-3M melanoma was -73.7% (active); in the test with MDA-MB-231 breast it was -68.8% (active); with RXF 393 renal, -90.6% (active); in the test with SF-268 CNS, -40.8% (active); in the test on SF-295 CNS, 50.2%; in the test with SF-539 CNS, -61.3% (active). Further, the values for the growth in the test on UACC-257 melanoma and in the test with M14 melanoma were -58.8% (active) and -64.7% (active), respectively.
With `C=CCn1c(SCC(=O)Nc2ccc(C(=O)/C=C/c3ccc(Cl)cc3)cc2)nnc1-c1cc(OC)c(OC)c(OC)c1`, the growth is 92.9% in the test with NCI-H23 lung; 79.6% in the test on NCI-H226 lung; 101% with NCI-H322M lung; 98.3% in the test on HOP-62 NSCLC; 99.6% in the test on NCI-H460 lung; 89.2% in the test on HOP-92 NSCLC. In addition, the growth was 76.3% with NCI-H522 lung; 85.6% in the test on A549/ATCC NSCLC; 81% with 786-0 renal; 110% in the test on COLO 205 colon; 100% with DU-145 prostate; 83.8% in the test on K-562 leukemia. The growth was 115% with MALME-3M melanoma; 80.5% in the test on MDA-MB-231 breast; 90.8% in the test with RXF 393 renal; 87.8% in the test on SF-268 CNS; 94.3% in the test on SF-295 CNS; 96.4% with SF-539 CNS. Besides, the growth with UACC-257 melanoma was 95.8%; in the test on M14 melanoma it was 93.9%.
Regarding `COc1ccc(-c2[nH]c3ccccc3c2C=C(C#N)C#N)cc1`, the growth with NCI-H23 lung is 2.52% (active); with NCI-H226 lung, 25.8%; in the test on NCI-H322M lung it was 52.1%; with HOP-62 NSCLC, 32.2%; in the test on NCI-H460 lung it was 6.67% (active); in the test with HOP-92 NSCLC, -17.2% (active). For the same compound, the growth in the test on NCI-H522 lung is -48.5% (active); with A549/ATCC NSCLC, 5.94% (active); in the test on 786-0 renal it was 14.9%; in the test with COLO 205 colon, -8.28% (active); with DU-145 prostate it was -10.1% (active); with K-562 leukemia it was -5.54% (active). Also, the growth is 87.4% in the test on MALME-3M melanoma; 17.6% with MDA-MB-231 breast; 3.79% (active) in the test on RXF 393 renal; 25.1% with SF-268 CNS; -50.4% (active) in the test with SF-295 CNS; -26.8% (active) in the test on SF-539 CNS. The growth is 54.2% in the test on UACC-257 melanoma and 1.05% (active) in the test with M14 melanoma.
On to `O=C(NCc1ccccc1)c1ccc2c(c1)NC(=O)[C@@H]1CCCN21`, for which the growth is 90.6% with NCI-H23 lung; 103% in the test on NCI-H226 lung; 92.8% in the test with NCI-H322M lung; 103% in the test with HOP-62 NSCLC; 94.7% in the test on NCI-H460 lung; 102% in the test with HOP-92 NSCLC. Besides, the growth is 91.3% in the test on NCI-H522 lung; 106% in the test on A549/ATCC NSCLC; 95.9% in the test with 786-0 renal; 110% with COLO 205 colon; 99.7% in the test on DU-145 prostate; 106% in the test with K-562 leukemia. For the same compound, the growth in the test on MALME-3M melanoma is 92.2%; in the test on MDA-MB-231 breast, 103%; in the test with RXF 393 renal, 109%; in the test on SF-268 CNS, 95.6%; in the test with SF-295 CNS it was 98.7%; with SF-539 CNS, 105%. Besides, the growth was 104% in the test with UACC-257 melanoma and 95.8% with M14 melanoma.
Turning to `CCC1S/C(=N\N=C(/C)c2ccc[nH]2)N(c2ccccc2)C1=O` (stereo not given), the growth with NCI-H23 lung is 98.8%; in the test with NCI-H226 lung, 132%; in the test on NCI-H322M lung it was 90.8%; with HOP-62 NSCLC it was 108%; in the test on NCI-H460 lung, 104%; in the test on HOP-92 NSCLC it was 70.5%. The growth in the test on NCI-H522 lung is 27.2%; in the test with A549/ATCC NSCLC it was 82.6%; in the test on 786-0 renal, 117%; in the test with COLO 205 colon, 127%; in the test with DU-145 prostate, 122%; with K-562 leukemia, 72.8%. The growth in the test with MALME-3M melanoma is 85.5%; in the test on MDA-MB-231 breast, 100%; in the test on RXF 393 renal, 91.4%; in the test with SF-268 CNS, 109%; in the test with SF-295 CNS, 120%; with SF-539 CNS it was 119%. Also, the figures for the growth with UACC-257 melanoma and in the test on M14 melanoma were 104% and 115%, respectively.
In the case of `Cc1cc(C)c2nc(Nc3nc(C)c(C)c(=O)[nH]3)nc(C)c2c1`, the growth is 18.4% with NCI-H23 lung; -4.16% (active) with NCI-H226 lung; 23.8% with NCI-H322M lung; 12.2% with HOP-62 NSCLC; 8.55% (active) in the test on NCI-H460 lung; 7.24% (active) with HOP-92 NSCLC. Moreover, the growth in the test with NCI-H522 lung is 7.15% (active); with A549/ATCC NSCLC it was -32.4% (active); in the test with 786-0 renal it was 6.33% (active); in the test on COLO 205 colon, 1.63% (active); in the test on DU-145 prostate, 19.1%; in the test on K-562 leukemia it was 12.2%. The growth in the test on MALME-3M melanoma was -6.48% (active); in the test with MDA-MB-231 breast, 27.8%; in the test on RXF 393 renal, -32.4% (active); in the test with SF-268 CNS, 26.9%; in the test with SF-295 CNS, 11%; in the test on SF-539 CNS it was 13.5%. Moreover, the results for the growth with UACC-257 melanoma and in the test on M14 melanoma were 14.1% and 13.7%, respectively.
For the compound `CCCCc1ccc(N=Nc2ccc(OCC[N+](C)(C)C)cc2)cc1`, the growth with NCI-H23 lung was 49.2%; in the test on NCI-H226 lung, 51.9%; with NCI-H322M lung, 73.8%; with HOP-62 NSCLC it was 20%; with NCI-H460 lung, 32.7%; with HOP-92 NSCLC, 25.8%. In addition, the growth is 34.4% in the test with NCI-H522 lung; 33.2% with A549/ATCC NSCLC; 71.4% in the test on 786-0 renal; -5.3% (active) in the test on COLO 205 colon; 60.5% in the test on DU-145 prostate; 44.5% in the test with K-562 leukemia. Also, the growth in the test on MALME-3M melanoma is 69.4%; in the test on MDA-MB-231 breast, 38.5%; with RXF 393 renal, 22.9%; in the test on SF-268 CNS, 26.9%; with SF-295 CNS it was 32.9%; in the test on SF-539 CNS it was 35.9%. For the same compound, the growth with UACC-257 melanoma is 71.4%; with M14 melanoma, 25.8%.
Turning to `O=C1NC(SCc2ccc(F)cc2)=N/C1=C/c1cccc(OCc2ccc(Cl)cc2)c1`, the growth in the test on NCI-H23 lung is 57.6%; with NCI-H226 lung, -7.92% (active); in the test with NCI-H322M lung, 50.3%; with HOP-62 NSCLC, 45.9%; in the test on NCI-H460 lung it was 11.8%; with HOP-92 NSCLC it was 68%. Also, the growth with NCI-H522 lung was 67.5%; with A549/ATCC NSCLC, 26.2%; with 786-0 renal it was -33.3% (active); with COLO 205 colon, 55.3%; in the test on DU-145 prostate, 80.6%; in the test with K-562 leukemia, 58.5%. For the same compound, the growth was 88.1% in the test on MALME-3M melanoma; 18.3% with MDA-MB-231 breast; 55% in the test on RXF 393 renal; 74.3% in the test on SF-268 CNS; -33.6% (active) with SF-295 CNS; 14.1% in the test on SF-539 CNS. Besides, the growth with UACC-257 melanoma was 95.8%; with M14 melanoma it was 63.9%.
